Structures are written as SMILES. Results filed as inconclusive are left out. The source made the active and inactive calls.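 How the source made its calls, unless noted: active means binding below the plate cutoff, the plate median minus 3 SD, with a reading above zero; inconclusive means below the plate cutoff but reading exactly zero; inactive means the rest.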

Assay [1] in a line: rapamycin-like changes in RPL19A-GFP expression – cell-based, S. cerevisiae, multiplex flow cytometry, primary screen (AID 1862; in the data active means percent of DMSO control GFP below about 86%;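 further: lower values mimic rapamycin by blocking the RPL19A rise seen in DMSO cells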). Conditions: S. cerevisiae RPL19A-GFP strain, flow cytometry fluorescence, 3 h; at 10 µM; stronger effect = lower value.
The nature of assay [2]: TOR pathway GLN3 branch reporter MEP2-GFP changes – S. cerevisiae, multiplex flow cytometry, primary screen (AID 1867;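 active means GFP response, as percent of the DMSO control, above the screen-wide mean plus 3 SD, about 139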;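 further: median GFP channel fluorescence of barcode-gated MEP2-GFP cells measured by flow cytometry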). Conditions: S. cerevisiae MEP2-GFP strain, 3 h, at 10 µM, stronger effect = higher value, 100% means same as DMSO wells.
Assay [3] is described as follows: TOR pathway RTG branch CIT2 reporter changes – S. cerevisiae, GFP fusion, multiplex flow cytometry, primary screen (AID 1870;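 active means percent response above a set limit, the screen-wide mean plus 3 SD, cut at about 130% in these data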;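 further: barcoded CIT2-GFP strain pooled with four other GFP strains with rapamycin as positive control; median GFP fluorescence per well over plate mean of DMSO wells so 100% = DMSO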). The settings on record: S. cerevisiae CIT2-GFP expression, 3 h, at 10 µM, stronger effect = higher value.
A short description of assay [4]: TOR pathway LAP4-GFP level changes – S. cerevisiae, multiplex flow cytometry, primary screen (AID 1873;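 active means GFP signal, as percent of the solvent control, above the screen mean plus 3 SD, about 149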). Conditions: S. cerevisiae LAP4-GFP expression, 3 h, at 10 µM, stronger effect = higher value.
Assay [5] is described as follows: yeast AGP1-GFP level changes, GLN3 branch – cell-based, multiplex flow cytometry, S. cerevisiae, primary screen (AID 1887;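 active means GFP signal above the screen-wide mean plus 3 SD, that is over about 124.5% of the solvent control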;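 further: AGP1-GFP fusion strain of S. cerevisiae within a five-strain barcoded multiplex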). Conditions: 3 h, at 10 µM, stronger effect = higher value.
Assay [6] in a line: reduced mouse 2C T cell binding to pMHC/ICAM-1 vesicles – MLPCN validation set, flow cytometry, LFA-1/ICAM-1 modulator project, pilot screen (AID 2523;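 active means response below a set limit, under 55% cells CD8-positive and vesicle-bound, and CD8 cells' 90th-percentile brightness under 279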;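 on vesicle binding response: mean PE anti-B7-1 fluorescence of CD8+ cells relative to row control; 100% = QL9-loaded vesicles with DMSO vehicle in the same plate row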). The settings on record: 2C mouse CD8+ T cells, at 7 µM, stronger effect = lower value; double positive events: measured here: CD8+/vesicle+ event percentage.
The target of assay [7] is Integrin beta-1 (Homo sapiens) + Integrin alpha-4 (Homo sapiens) (UniProt P13612+P05556). The experiment in a line: alpha4beta1 integrin LIBS antibody binding reduction – U937 cells, HUTS-21 mAb, flow cytometry, validation set, VLA-4 allosteric modulator project, pilot screen (AID 2674;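 active means inhibition above 50%, about 3 SD of the validation set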;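 further: antibody binding induced by the VLA-4 ligand LDV present at three times its Kd; 0% = LDV ligand with antibody and no compound and 100% = antibody without LDV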). The settings on record: HUTS-21 LIBS mAb binding, at 6.7 µM, stronger effect = higher value, binding induced by LDV ligand.
Chain of Integrin beta-1 (Homo sapiens) + Integrin alpha-4 (Homo sapiens) (P05556 whole entry, looked up): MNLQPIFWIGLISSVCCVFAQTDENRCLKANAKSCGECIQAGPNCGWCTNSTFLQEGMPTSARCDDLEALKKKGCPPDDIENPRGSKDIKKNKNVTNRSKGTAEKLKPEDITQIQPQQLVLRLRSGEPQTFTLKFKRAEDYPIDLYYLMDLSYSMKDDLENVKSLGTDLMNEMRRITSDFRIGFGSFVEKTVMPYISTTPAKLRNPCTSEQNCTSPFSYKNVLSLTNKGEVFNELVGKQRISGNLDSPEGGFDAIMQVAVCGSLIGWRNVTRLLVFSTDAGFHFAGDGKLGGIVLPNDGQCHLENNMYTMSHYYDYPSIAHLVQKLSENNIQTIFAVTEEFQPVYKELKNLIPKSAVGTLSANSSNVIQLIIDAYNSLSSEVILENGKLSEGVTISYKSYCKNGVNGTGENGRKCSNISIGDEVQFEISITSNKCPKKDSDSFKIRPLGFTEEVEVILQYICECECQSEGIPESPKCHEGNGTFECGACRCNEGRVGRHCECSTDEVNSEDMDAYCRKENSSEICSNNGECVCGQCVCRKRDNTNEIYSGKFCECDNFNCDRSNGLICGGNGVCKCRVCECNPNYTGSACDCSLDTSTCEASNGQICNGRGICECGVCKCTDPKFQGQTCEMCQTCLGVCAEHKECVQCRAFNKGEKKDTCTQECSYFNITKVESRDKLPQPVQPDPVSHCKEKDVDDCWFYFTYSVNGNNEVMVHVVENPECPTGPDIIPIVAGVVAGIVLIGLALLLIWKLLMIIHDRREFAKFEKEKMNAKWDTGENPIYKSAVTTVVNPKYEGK
Chain of Integrin beta-1 (Homo sapiens) + Integrin alpha-4 (Homo sapiens) (P13612 whole entry, looked up): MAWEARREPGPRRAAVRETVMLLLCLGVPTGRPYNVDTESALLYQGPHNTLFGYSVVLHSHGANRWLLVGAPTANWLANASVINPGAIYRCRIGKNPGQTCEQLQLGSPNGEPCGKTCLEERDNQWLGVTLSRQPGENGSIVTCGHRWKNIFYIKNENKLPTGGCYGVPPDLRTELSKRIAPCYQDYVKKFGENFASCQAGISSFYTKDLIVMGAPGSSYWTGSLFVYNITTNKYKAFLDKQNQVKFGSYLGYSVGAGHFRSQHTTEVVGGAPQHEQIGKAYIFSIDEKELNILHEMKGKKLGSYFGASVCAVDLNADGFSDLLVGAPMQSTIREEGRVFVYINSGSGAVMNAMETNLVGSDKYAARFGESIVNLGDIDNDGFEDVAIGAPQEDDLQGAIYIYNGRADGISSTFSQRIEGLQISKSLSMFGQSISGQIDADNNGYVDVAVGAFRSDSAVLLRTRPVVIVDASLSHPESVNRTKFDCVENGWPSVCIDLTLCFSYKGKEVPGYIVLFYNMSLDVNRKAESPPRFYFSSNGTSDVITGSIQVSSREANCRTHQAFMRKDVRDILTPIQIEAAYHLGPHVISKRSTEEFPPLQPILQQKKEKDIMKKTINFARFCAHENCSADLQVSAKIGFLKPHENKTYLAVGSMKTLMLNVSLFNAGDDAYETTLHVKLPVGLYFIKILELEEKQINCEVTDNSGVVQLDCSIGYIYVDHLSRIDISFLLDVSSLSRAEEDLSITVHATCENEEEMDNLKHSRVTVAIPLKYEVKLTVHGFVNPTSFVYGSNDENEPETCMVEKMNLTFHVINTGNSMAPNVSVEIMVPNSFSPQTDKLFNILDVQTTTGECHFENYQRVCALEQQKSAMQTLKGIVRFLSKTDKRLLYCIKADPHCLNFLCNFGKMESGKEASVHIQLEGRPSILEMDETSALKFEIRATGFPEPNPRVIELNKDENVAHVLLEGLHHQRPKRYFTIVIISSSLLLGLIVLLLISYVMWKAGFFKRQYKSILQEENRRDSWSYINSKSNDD

Assay [8] is described as follows: calorie-restriction mimetic ROS inhibitors, yeast – validation compound set, pilot screen (AID 2706;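 active means superoxide response below 65% of plate, a cut near 3 SD across the whole screen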;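 further: yeast exposed to compound for one week at 30 degrees C before staining; 100% = mean of all compound wells on the same plate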). The settings on record: S. cerevisiae aging, superoxide DHE fluorescence; at 10 µM, stronger effect = lower value.
Assay [9] concerns the target Beta-adrenergic receptor kinase 1 (Homo sapiens) (UniProt P25098). Kind of assay: GRK2 binders displacing RNA aptamer, biochemical, validation, human GRK2, bead flow cytometry (AID 488806;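 active means aptamer binding inhibition above 30%, about 3 SD of noise from non-fluorescent compounds; inactive means inhibition at or below 30%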). Conditions: bead-bound GRK2, FAM-aptamer displacement, at 10 µM, stronger effect = higher value.
Assay [10] addresses AP-2 complex subunit beta (Homo sapiens) (UniProt P63010). Kind of assay: beta-arrestin/AP2 interaction blockers – biochemical, validation set, GST-AP2 beads, flow cytometry, pilot screen (AID 504541;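 active means inhibition above 54%, about 3 SD of non-fluorescent compounds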;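 further: AP2 carries R879A mutation and is captured from E. coli lysate; bead-bound FITC arrestin peptide fluorescence measuring arrestin peptide binding to AP2; 0% = DMSO wells and 100% = excess unlabeled arrestin peptide control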). The settings on record: FITC arrestin peptide, at 10 µM, stronger effect = higher value, AP2 beta2 appendage fragment, R879A mutant.
Assay [11] can be described thus: cytosolic pH regulators acting via V-ATPase – S. cerevisiae, pHLuorin, HTS validation (AID 504600; in the data active means response above about 15%;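 further: plate controls were DMSO for no effect and reference compound for full effect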). Conditions: V-ATPase proton transport, at 10 µM, stronger effect = higher value.
Assay [12] relates to anti-desmoglein-3 scFv antibody binding to human DSG3. The experiment in a line: blockers of pathogenic pemphigus antibody–desmoglein-3 binding – biochemical, validation compound set, bead-based, flow cytometry, pilot screen (AID 588368).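 Further: signal is the median channel fluorescence of bead-bound GFP antibody.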 Conditions: Protein G beads, DSG3-Fc, scFv-GFP binding, at 10 µM, stronger effect = lower value.
Assay [13] is described as follows: Nile Red efflux blockade in pump-expressing yeast – validation compound set, multiplex, phenotypic, pilot screen (AID 588506;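 active means efflux inhibition above 0.42, the validation set average plus 4 SD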;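 further: Nile Red retained in cells so higher fluorescence means more efflux inhibition; 0 = negative control wells and 1 = enniatin B 25 µM full block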). The settings on record: S. cerevisiae pump-expressing triplex, Nile Red efflux flow cytometry; at 10 µM; stronger effect = higher value; the pumps come from Candida albicans.
The target of assay [14] is ATP-binding cassette sub-family B member 6 (Homo sapiens) (UniProt Q9NP58). The experiment in a line: blockers of ABCB6-driven porphyrin uptake – K562-ABCB6 cells, flow cytometry, validation set, pilot screen (AID 588550;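 active means inhibition above the screen-wide mean plus 3 SD, about 51%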;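 further: 0% = DMSO wells and 100% = benzethonium chloride 70 µM positive control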). Conditions: K562-ABCB6 porphyrin accumulation, 1 h, at 10 µM, stronger effect = higher value.
Chain of ATP-binding cassette sub-family B member 6 (Homo sapiens) (Q9NP58 whole entry, looked up): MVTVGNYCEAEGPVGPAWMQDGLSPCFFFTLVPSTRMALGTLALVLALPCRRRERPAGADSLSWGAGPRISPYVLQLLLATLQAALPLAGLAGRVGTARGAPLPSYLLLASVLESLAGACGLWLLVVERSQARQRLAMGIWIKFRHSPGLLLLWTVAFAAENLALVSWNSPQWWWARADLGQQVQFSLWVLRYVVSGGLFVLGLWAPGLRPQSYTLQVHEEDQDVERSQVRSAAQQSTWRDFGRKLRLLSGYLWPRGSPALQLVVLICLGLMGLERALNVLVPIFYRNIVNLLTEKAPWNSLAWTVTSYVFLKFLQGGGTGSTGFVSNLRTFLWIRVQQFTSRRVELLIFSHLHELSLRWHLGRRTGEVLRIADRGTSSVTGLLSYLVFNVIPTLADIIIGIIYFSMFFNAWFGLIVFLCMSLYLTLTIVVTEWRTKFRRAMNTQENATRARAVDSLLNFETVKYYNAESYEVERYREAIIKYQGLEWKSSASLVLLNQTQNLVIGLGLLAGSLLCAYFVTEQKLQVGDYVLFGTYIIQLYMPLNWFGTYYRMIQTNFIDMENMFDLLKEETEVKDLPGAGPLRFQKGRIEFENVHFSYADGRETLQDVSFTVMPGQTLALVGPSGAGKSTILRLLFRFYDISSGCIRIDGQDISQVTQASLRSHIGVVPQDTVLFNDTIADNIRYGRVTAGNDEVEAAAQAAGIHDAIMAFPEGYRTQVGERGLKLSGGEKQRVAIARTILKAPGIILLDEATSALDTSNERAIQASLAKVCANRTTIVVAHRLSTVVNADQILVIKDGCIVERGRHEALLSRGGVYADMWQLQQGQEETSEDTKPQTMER
A short description of assay [15]: AML differentiation inducers, ER-HoxA9 marrow cells – cell-based, GFP/MAC1 double positive, flow cytometry, validation set, primary screen (AID 588685;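 active means differentiation response of at least 50%, scaled between solvent and reference control, from cells with both markers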;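 further: compound exposure lasts four days before antibody staining and flow analysis; 0% = DMSO wells and 100% = 5 µM fulvestrant positive control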). The settings on record: stronger effect = higher value, normalized: vehicle 0, fulvestrant 100.

Chain of Beta-adrenergic receptor kinase 1 (Homo sapiens) (P25098 whole entry, looked up): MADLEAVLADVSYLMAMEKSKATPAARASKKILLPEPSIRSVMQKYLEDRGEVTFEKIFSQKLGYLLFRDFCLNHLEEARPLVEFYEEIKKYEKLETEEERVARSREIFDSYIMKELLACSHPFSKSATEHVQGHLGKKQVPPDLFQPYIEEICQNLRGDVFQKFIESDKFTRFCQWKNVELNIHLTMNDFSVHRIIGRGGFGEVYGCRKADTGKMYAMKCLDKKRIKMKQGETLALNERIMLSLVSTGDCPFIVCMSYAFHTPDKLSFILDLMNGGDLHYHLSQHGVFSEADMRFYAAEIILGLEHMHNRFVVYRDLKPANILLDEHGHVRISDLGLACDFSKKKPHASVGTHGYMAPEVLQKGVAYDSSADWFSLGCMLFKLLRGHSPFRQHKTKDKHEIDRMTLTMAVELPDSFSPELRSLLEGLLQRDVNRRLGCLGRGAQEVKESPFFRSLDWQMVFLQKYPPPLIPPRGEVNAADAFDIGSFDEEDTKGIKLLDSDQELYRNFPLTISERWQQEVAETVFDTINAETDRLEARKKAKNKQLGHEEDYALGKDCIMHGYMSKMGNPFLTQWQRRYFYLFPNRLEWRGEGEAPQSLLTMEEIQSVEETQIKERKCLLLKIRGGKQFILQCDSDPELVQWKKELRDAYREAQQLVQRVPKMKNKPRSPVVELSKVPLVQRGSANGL
Chain of AP-2 complex subunit beta (Homo sapiens) (P63010 whole entry, looked up, the tested form may be a part, one chain of several): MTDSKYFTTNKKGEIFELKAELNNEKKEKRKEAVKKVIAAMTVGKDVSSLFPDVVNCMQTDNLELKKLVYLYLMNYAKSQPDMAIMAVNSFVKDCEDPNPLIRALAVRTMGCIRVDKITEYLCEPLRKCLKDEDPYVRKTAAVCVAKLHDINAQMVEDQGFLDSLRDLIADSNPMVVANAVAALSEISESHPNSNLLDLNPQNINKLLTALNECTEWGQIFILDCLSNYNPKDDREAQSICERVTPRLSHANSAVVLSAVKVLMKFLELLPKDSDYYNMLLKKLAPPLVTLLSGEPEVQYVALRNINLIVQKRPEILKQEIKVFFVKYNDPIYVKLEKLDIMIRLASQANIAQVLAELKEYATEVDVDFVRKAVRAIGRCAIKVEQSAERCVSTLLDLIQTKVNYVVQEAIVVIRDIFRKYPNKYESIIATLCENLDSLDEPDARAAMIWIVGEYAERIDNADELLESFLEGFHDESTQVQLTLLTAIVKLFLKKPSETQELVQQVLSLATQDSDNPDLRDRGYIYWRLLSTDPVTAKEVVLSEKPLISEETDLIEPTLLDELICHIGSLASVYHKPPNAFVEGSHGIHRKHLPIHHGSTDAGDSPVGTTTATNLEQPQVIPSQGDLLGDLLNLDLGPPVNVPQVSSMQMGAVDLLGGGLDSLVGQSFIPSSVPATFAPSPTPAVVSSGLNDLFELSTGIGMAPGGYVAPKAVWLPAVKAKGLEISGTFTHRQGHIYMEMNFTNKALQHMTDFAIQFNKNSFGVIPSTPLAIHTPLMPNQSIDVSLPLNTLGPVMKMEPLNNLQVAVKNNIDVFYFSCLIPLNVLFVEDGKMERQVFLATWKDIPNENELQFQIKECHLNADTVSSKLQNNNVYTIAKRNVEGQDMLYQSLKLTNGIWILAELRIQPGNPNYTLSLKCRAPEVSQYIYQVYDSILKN

Consider `Cc1ccc2c(c1)C(O)(c1c(C)[nH]c3ccccc13)C(=O)N2` (stereo not given), for which, in [1], the percent of DMSO control GFP is 98.6% (inactive). In addition, the results for the GFP response vs DMSO in assay [2] and in assay [4] were 97.9% (inactive) and 96.4% (inactive), respectively. Further, the percent response of DMSO control in [3] was 106% (inactive). The GFP response, % of DMSO in assay [5] is 90.1% (inactive). The same compound gave a double positive events in assay [6] of 57.8%. Further, the vesicle binding response in assay [6] is 259% (inactive). Also, the inhibition in assay [7] was -4.9% (inactive); in assay [10], -11.2% (inactive); in [14], 5% (inactive). Also, the superoxide response (% of plate) in [8] is 98.1% (inactive). In addition, in [9], the aptamer binding inhibition was -1% (inactive). Besides, the response in assay [11] was -5.66% (inactive). The binding (% of control) in [12] was 102% (inactive). Besides, the efflux inhibition (fraction of control) in [13] is 0.1 (inactive). In addition, the differentiation response in [15] was -34.1% (inactive).
On to `CC1(C)S[C@@H]2[C@H](NC(=O)C(C(=O)O)c3ccccc3)C(=O)N2[C@H]1C(=O)O` (stereo not given in full), for which the percent of DMSO control GFP in assay [1] is 96.3% (inactive). Further, the values for the GFP response vs DMSO in assay [2] and in assay [4] were 94.8% (inactive) and 88.3% (inactive), respectively. Moreover, the percent response of DMSO control in [3] was 105% (inactive). Besides, the GFP response, % of DMSO in assay [5] was 98.5% (inactive). In [6], this compound registered a double positive events of 53.1%. In addition, the vesicle binding response in assay [6] was 212% (inactive). The inhibition in [7] was 2.56% (inactive); in [10], 1.78% (inactive); in assay [14], 9% (inactive). For the same compound, in [8], the superoxide response (% of plate) was 108% (inactive). Further, in assay [9], the aptamer binding inhibition is 4% (inactive). Also, the response in assay [11] was -1.48% (inactive). In assay [12], the binding (% of control) is 97.2% (inactive). The efflux inhibition (fraction of control) in [13] is -0.12 (inactive). The differentiation response in assay [15] is 1.41% (inactive).
As to `Cc1cnc(C(=O)NCCc2ccc(S(=O)(=O)NC(=O)NC3CCCCC3)cc2)cn1`, in [1], the percent of DMSO control GFP is 93.9% (inactive). The GFP response vs DMSO in [2] is 93.8% (inactive); in assay [4], 92.3% (inactive). Also, the percent response of DMSO control in [3] is 110% (inactive). The GFP response, % of DMSO in assay [5] was 92.2% (inactive). The double positive events in assay [6] was 65%. Further, the vesicle binding response in assay [6] is 230% (inactive). Besides, the inhibition was -9.57% (inactive) in assay [7], -11.4% (inactive) in assay [10] and 4% (inactive) in assay [14]. In addition, in assay [8], the superoxide response (% of plate) was 95.2% (inactive). Moreover, in assay [9], the aptamer binding inhibition is 2% (inactive). Further, the response in [11] is -3.18% (inactive). In [12], the binding (% of control) is 104% (inactive). The efflux inhibition (fraction of control) in assay [13] was -0.12 (inactive). Moreover, the differentiation response in [15] is -3.43% (inactive).
In the case of `CC(C)(C)NC[C@H](O)COc1nsnc1N1CCOCC1`, in assay [1], the percent of DMSO control GFP was 94.4% (inactive). Moreover, the results for the GFP response vs DMSO in [2] and in [4] were 136% (inactive) and 78.7% (inactive), respectively. Moreover, in [3], the percent response of DMSO control is 108% (inactive). Further, the GFP response, % of DMSO in [5] is 93.1% (inactive). The compound also registered a double positive events in assay [6] of 70.5%. The vesicle binding response in assay [6] was 173% (inactive). The inhibition in [7] is 17.1% (inactive); in assay [10], -3.6% (inactive); in assay [14], 9% (inactive). For the same compound, the superoxide response (% of plate) in [8] was 91.1% (inactive). Moreover, in [9], the aptamer binding inhibition was 3% (inactive). Further, the response in [11] is 4.73% (inactive). For the same compound, the binding (% of control) in [12] is 96.3% (inactive). Moreover, the efflux inhibition (fraction of control) in [13] was 0.05 (inactive). Also, the differentiation response in [15] was -0.82% (inactive).
As to `O=C1CCCN1CCCn1cnc2c([nH]c3ccc(F)cc32)c1=O`, the percent of DMSO control GFP in assay [1] was 105% (inactive). For the same compound, the GFP response vs DMSO is 104% (inactive) in assay [2] and 89.3% (inactive) in assay [4]. The percent response of DMSO control in [3] is 101% (inactive). The GFP response, % of DMSO in assay [5] is 101% (inactive). The compound further came in with a double positive events in assay [6] of 57.6%. For the same compound, the vesicle binding response in [6] is 124% (inactive). For the same compound, the inhibition in assay [7] was 10.9% (inactive); in assay [10], -10.6% (inactive); in [14], 10% (inactive). Moreover, in assay [8], the superoxide response (% of plate) is 114% (inactive). In assay [9], the aptamer binding inhibition is -1% (inactive). Besides, in assay [11], the response was 1.63% (inactive). The binding (% of control) in [12] is 100% (inactive). For the same compound, the efflux inhibition (fraction of control) in assay [13] is -0.28 (inactive). In addition, in assay [15], the differentiation response was -27.6% (inactive).

For the origin of these results see PubChem BioAssay.
